# Records with an inconclusive call do not appear. The source made the active and inactive calls. Unless noted, calls come from the whole dose curve; as a rule, active = well fitted curve in the direction sought with a large enough effect; inconclusive = small, poorly fitted or top-dose-only effect, or another doubt; inactive = no such curve, though single readings can be large; an effect the other way counts as inactive or inconclusive.
# Columns and labels:
# [1] = qHTS profiling for inhibitors of Plasmodium falciparum (3D7) proliferation (AID 743322; call rule not given here;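 note: infected erythrocytes exposed to compound for 72 h before lysis; 100% = DMSO vehicle wells and 0% = 0.29 µM artemisinin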); conditions: P. falciparum 3D7 proliferation; at 28.7 µM (top of the series)
# In short: (§1)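 Erythrocytes infected with P. falciparum (0.3% parasitemia, 2.5% hematocrit) incubated with compounds 72 h at 37 C, 5% CO2. Lysis with saponin/Triton buffer containing SYBR Green I, overnight at room temperature in the dark; DNA fluorescence (485/535 nm) normalised to 0.29 uM artemisinin and DMSO.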
# [2] = qHTS profiling for inhibitors of Plasmodium falciparum (DD2) proliferation (AID 743323; call rule not given here); conditions: lower = more inhibition; at 28.7 µM (top of the series)
# In short: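 1536-well qHTS; infected RBCs 0.3% parasitemia/2.5% Hct final; cpd 72 h 37 C 5% CO2; lysis buffer + SYBR Green I, o/n RT dark; FI 485/535; norm. to 0.29 uM artemisinin and DMSO, plate-stack corrected.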
# [3] = qHTS profiling for inhibitors of Plasmodium falciparum (HB3) proliferation (AID 743324); conditions: Plasmodium falciparum HB3 blood-stage proliferation; at 28.7 µM (top of the series);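 note: 100% = DMSO vehicle wells and 0% = artemisinin-treated control wells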
# In short: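 P. falciparum HB3 grown in erythrocytes (0.3% parasitemia, 2.5% hematocrit final) with compound for 72 h at 37 C, 5% CO2. Parasite DNA detected by SYBR Green after saponin/triton lysis overnight; normalized to 0.29 uM artemisinin and DMSO.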
# [4] = qHTS profiling of the MIPE4 collection as inhibitors of Plasmodium falciparum (3D7) proliferation (AID 743344; call rule not given here;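 note: scaled between DMSO vehicle wells and 0.29 µM artemisinin as full inhibition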); conditions: P. falciparum 3D7 in erythrocytes, SYBR Green DNA fluorescence, 72 h; at 28.5 µM (top of the series) unless noted
# In short: as §1
# [5] = qHTS profiling of the MIPE4 collection as inhibitors of Plasmodium falciparum (DD2) proliferation (AID 743345; call rule not given here); conditions: P. falciparum Dd2 in erythrocytes, SYBR Green DNA, 72 h; at 28.5 µM (top of the series) unless noted
# In short: as §1
# [6] = qHTS profiling of the MIPE4 collection as inhibitors of Plasmodium falciparum (DD2) proliferation (Rep 2) (AID 743346; call rule not given here); conditions: P. falciparum Dd2 in erythrocytes, SYBR Green DNA, 72 h; at 28.5 µM (top of the series) unless noted
# In short: as §1
# [7] = High-throughput drug toxicity screening in the BPDCN cell line Gen2.2 (AID 1224824; call rule not given here;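 note: cells exposed to compounds for 48 h before reading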); conditions: Gen2.2 BPDCN cells; at 45.8 µM (top of the series) unless noted
# In short: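 Readout is ATP luminescence from Gen2.2 cells after two days of drug exposure in serum-containing medium at 37 °C. Values express percent activity, with vehicle defining full signal and 9.2 uM bortezomib defining zero.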
# [8] = High-throughput drug toxicity screening in the BPDCN cell line Cal-1 (AID 1224825; call rule not given here); conditions: Cal-1 BPDCN cell viability, qHTS; at 45.8 µM (top of the series) unless noted
# In short: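 500 Cal-1 cells/well, RPMI + glutamine + 10% FBS (phenol red-free); cpd added by pin tool; 48 h, 37C, 5% CO2; CTG 15 min RT, lumi read. Normalised: DMSO 100%, bortezomib 9.2 uM 0%.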
# [9] = qHTS assay for measurement of the activity of small molecule inhibitors on Zika virus induced Caspase-3 activity in human iPSC derived neural progenitor cells (hNPCs) (AID 1224857); note: % of control where 0% means no effect; nearly all actives have a fitted effect of over 65% in size
# In short: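 Zika virus (2 FFU/cell) infection of human iPSC-derived NPCs, 6 h, following 1 h compound preincubation. Read-out: Caspase-Glo 3/7 luminescence.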
# [10] = qHTS assay for measurement of the activity of small molecule inhibitors on Zika virus induced Caspase-3 activity in human astrocytoma cells (AID 1224859);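 note: plate controls were ZIKV-infected untreated cells for no effect and uninfected cells for full effect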
# In short: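 Caspase activation in ZIKV-infected SNB-19 cells (2 FFU/cell, 6 h) measured by Caspase-Glo 3/7 luminescence after 30 min RT; compound pre-incubated 1 h; normalised to uninfected and infected controls.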
# [11] = qHTS Screen of the MIPE 4.0 Collection Against Ewings Sarcoma (RDES) (AID 1259252); note: nearly all actives have a fitted effect of over 35% in size; note: potency is the fitted concentration of half-maximal effect
# In short: (§2)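 CellTiter-Glo luminescence after 48 h compound exposure (titration) gave viability; percent activity used DMSO-treated cells as no inhibition and medium-only wells as full inhibition. Cells grown in RPMI/5% FBS, dosed 4 h post-seeding.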
# [12] = qHTS Screen of the MIPE 4.0 Collection Against Ewings Sarcoma (TC71) (AID 1259253); note: nearly all actives have a fitted effect of over 40% in size; note: potency is the fitted concentration of half-maximal effect
# In short: as §2
# [13] = qHTS Screen of the MIPE 4.0 Collection Against Ewings Sarcoma (EW8) (AID 1259255); note: nearly all actives have a fitted effect of over 35% in size; note: potency is the fitted concentration of half-maximal effect;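 for viability: 100% = DMSO-treated cells and 0% = medium-only wells without cells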
# In short: as §2
# [14] = qHTS Screen of the MIPE 4.0 Collection Against Ewings Sarcoma (TC32) (AID 1259256); note: nearly all actives have a fitted effect of over 45% in size; note: potency is the fitted concentration of half-maximal effect
# In short: as §2
# [15] = qHTS profiling of the MIPE4 collection as inhibitors of Plasmodium falciparum (HB3) proliferation (AID 743347; call rule not given here;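 note: plate controls were DMSO vehicle wells for no effect and artemisinin wells for full effect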); conditions: P. falciparum HB3 in erythrocytes, SYBR Green DNA, 72 h; at 28.5 µM (top of the series) unless noted
# In short: as §1
SMILES,remaining parasite growth % (stronger effect = lower value) [1] [%],"activity, percent of control [2] [%]","remaining proliferation (% of control), lower = more inhibition [3] [%]","parasite growth, % of DMSO control [4] [%]","parasite growth remaining, % of DMSO control (lower = more inhibition) [5] [%]","parasite growth, % of control (lower = inhibition) [6] [%]","cell viability, % of control (lower = more cytotoxic) [7] [%]",viability (% of control) [8] [%],Potency [9],Potency [10],Potency [11],Potency [12],Potency [13],Potency [14],"growth, % of control [15] [%]"
O=C(C[C@@H]1CC=CCCC(=O)O[C@H](c2ccccc2)CNC1=O)NCc1ccc(Cl)cc1,94.2,102,71.1,62.4,96.1,65.3,17,94.4,inactive,inactive,inactive,inactive,inactive,inactive,
CC1(C)CC(O)CC(C)(C)N1[O],,,,,,,152,102,inactive,inactive,inactive,inactive,inactive,inactive,
COc1cc(C)c(Sc2cnc(NC(=O)c3ccc(CNC(C)C(C)(C)C)cc3)s2)cc1C(=O)N1CCN(C(C)=O)CC1 (configuration not stated),8.84,8.81,4.6,,11,17.2,4.37,3.38,inactive,inactive,16.6 µM (active),14.8 µM (active),1.48 µM (active),2.96 µM (active),4.86
C=C1C[C@@]2(O)O[C@@]3(C[C@H]2C(C)C)[C@H](C)CC[C@H]13,,,,,,,67.8,101,inactive,inactive,inactive,inactive,inactive,inactive,
CCCCCCCCCCCCc1ccc(S(=O)(=O)Nc2nncs2)cc1,,,,79.3,92.3,80.6,86,105,inactive,inactive,inactive,inactive,inactive,inactive,
Cc1coc2c1C(=O)C(=O)c1c-2ccc2c(C)cccc12,,,,8.32,19.5,15.4,45.1,93.8,inactive,inactive,inactive,11.8 µM (active),inactive,inactive,
O=C(O)C[C@H](O)C[C@H](O)C=Cc1c(C2CC2)nc2ccccc2c1-c1ccc(F)cc1,,,,94,92.7,67,4.71,38.9,inactive,inactive,2.64 µM (active),1.87 µM (active),3.72 µM (active),1.05 µM (active),
